# The list is not random: actives were taken first. Their share in the collection is about 19%.
# KB-3-1 cytotox: kills parental KB-3-1 adenocarcinoma cells. KB-3-1 viability, CellTiter-Glo ATP luminescence, 72 h. Potency, µM (doses to about 46.1 µM), most hits filed as cytotoxic. 1.4% of 400,000 active; also: nearly all actives have a fitted effect of over 60% in size
#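 Using CellTiter-Glo luminescence, growth of non-resistant KB-3-1 adenocarcinoma cells is assessed 72 h after pin-tool compound addition at 37 °C. Normalized responses across the concentration series yield fitted curves.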
# DT40 TDP1 CPT: growth inhibition of DT40 Tdp1-/-;hTDP1 cells with camptothecin (screen for TDP1 inhibitors). chicken DT40 Tdp1-/-;hTDP1 cells + 20 nM CPT, ATP luminescence, 48 h. Potency, µM (highest dose often 46.2 µM), inactives show at the highest dose activity change, negative = growth inhibition, most hits filed as inhibitors. 12% of 420,000 active; also: nearly all actives have a fitted effect of over 55% in size
#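 Chicken DT40 Tdp1-/- cells stably complemented with human TDP1 were seeded at 400 cells/well in medium containing 20 nM camptothecin, exposed to pin-transferred compounds, and grown at 37 °C for at least 48 hr. Viability was read as ATP luminescence.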
# KB-V1 cytotox: KB-V1 MDR subline cytotoxicity; KB-V1 MDR cells viability, CellTiter-Glo, 72 h; 3.4% of 400,000 active; Potency, µM (titrated, usually from 46.1 µM), most hits filed as cytotoxic; AID 1347076; also: nearly all actives have a fitted effect of over 60% in size
#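 Following 72 h at 37 degrees C with compound, KB-V1 cell viability was read by CellTiter-Glo luminescence, medium being phenol-red-free DMEM plus 10% FBS; concentration-response parameters came from normalized, curve-fitted qHTS data.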
# TDP1 cell noCPT: qHTS for Inhibitors of human tyrosyl-DNA phosphodiesterase 1 (TDP1): qHTS in cells in absence of CPT; DT40 Tdp1-/- hTDP1 cells, no CPT, ATP luminescence, 48 h; Potency, µM (top dose mostly 46.2 µM), for inactives: at the highest dose activity change, negative = growth inhibition, actives largely listed as inhibitors; 15% of 420,000 active; AID 686978, 2013; also: nearly all actives have a fitted effect of over 55% in size
#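 Growth of hTDP1-complemented DT40 Tdp1-knockout cells is measured by ATP luminescence after at least 48 hr compound exposure at 37 °C, with DMSO substituting for the 20 nM CPT used in the parallel screen.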
# HT1080 IDH1KD tx: HT-1080 IDH1 knockdown cell toxicity (counter line); HT-1080 IDH1 knockdown viability, ATP luminescence, 48 h; Potency, µM (titrated, usually from 46.1 µM), for inactives: at the highest dose activity, negative = toxicity, hits mostly cytotoxic; 2% of 360,000 active; AID 686971;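 also: 0% = DMSO wells and -100% = cell-free medium wells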
#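 Viability of IDH1-knockdown HT-1080 fibrosarcoma cells was assessed by CellTiter-Glo after 48 h at 37 °C with titrated compound; concentration-effect curves were classified by fit quality and response size.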
# HT1080-NT tox: kills 2HG-producing HT-1080-NT fibrosarcoma cells. HT-1080-NT fibrosarcoma viability, CellTiter-Glo ATP luminescence, 48 h. Potency, µM (series often up to 46.1 µM), inactives show at the highest dose activity, negative = less viability, most hits filed as cytotoxic. 1.6% of 360,000 active. AID 686970;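 also: NT is the 2HG producing partner of a matched IDH1 knockdown line; 0% = DMSO-treated cells and -100% = media-only wells without cells; nearly all actives have a fitted effect of over 55% in size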
#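 A 48-hour cytotoxicity screen used HT-1080-NT cells plated 2 hours before compound delivery. ATP-based CellTiter-Glo luminescence measured viability, normalized to DMSO and no-cell controls.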
# * = called active by the depositor; i = inactive; ? = inconclusive; . = not tested or not shown. Calls follow the shape of the dose curve; as a rule, active = well fitted curve in the direction sought with a large enough effect; inconclusive = small, poorly fitted or top-dose-only effect, or another doubt; inactive = no such curve, though single readings can be large; an effect the other way counts as inactive or inconclusive. Unless noted, % is scaled to controls: 0 for no effect and ±100 for the full control effect; potency is read from the fitted curve at half-maximal effect.
SMILES,KB-3-1 cytotox,DT40 TDP1 CPT,KB-V1 cytotox,TDP1 cell noCPT,HT1080 IDH1KD tx,HT1080-NT tox
O=S(=O)(c1ccccc1)c1nc(-c2ccc(F)cc2)oc1NCc1ccccc1,i,-19%,i,?,.,.
C=C(CN(C)C)C(=O)c1cc(C)ccc1C,?,0.58µM*,?,1µM*,4.6µM*,?
COc1ccc(S(=O)(=O)NC2CC2)cc1Cl,i,15%,i,11%,9%,0%
COc1cc2nc(NCCC(C)C)n3nc(-c4ccccc4)nc3c2cc1OC,i,?,i,?,.,.
Cc1ccccc1NC(=O)CSc1nc2ccccc2c2nc(CCn3cncc3C)nn12,i,0%,?,-20%,0%,-3%
Cc1cc(-c2c(C)[nH]n(-c3ccccc3)c2=O)n(-c2ccccc2)n1,i,-22%,i,1%,-2%,2%
CCCC(=O)Nc1cccc(-c2cn3c(C)csc3n2)c1,.,-26%,.,?,.,.
CC(C)c1nc2scc(-c3ccc(Cl)cc3)c2c(=O)n1N,i,26µM*,?,?,10%,6%
CCOC(=O)c1cnc2ccccc2c1Nc1cccc(C(=O)O)c1,i,2%,i,-3%,4%,3%
COCCOC(=O)C1=C(C)N=C2SCCC(=O)N2C1/C=C/c1ccccc1 (centres undefined),i,18µM*,i,18µM*,13%,-2%
CCCCCCNc1ccc(/C=C/c2ccnc3ccccc23)cc1,i,16µM*,?,13µM*,.,.
Cc1ccccc1NC(=O)c1cccc(N2C(=O)C3C4CCC(C4)C3C2=O)c1 (centres undefined),i,6%,23µM*,6%,-6%,?
O=C(NCCC(=O)N(Cc1ccco1)Cc1cccs1)c1ccccc1Cl,i,?,i,?,-5%,-3%
CSCCC(NC(=O)c1ccccc1Cl)C(=O)NC1CCN(Cc2ccccc2)CC1 (centres undefined),i,-10%,?,-11%,0%,-5%
CC(=O)c1c(C)[nH]c(C(=O)Nc2ccc(F)c(F)c2F)c1C,i,3%,?,-12%,-3%,-11%
COC(=O)N/N=C/c1cn(Cc2c(Cl)cccc2Cl)c2ccccc12,i,-17%,16µM*,?,-7%,-2%
CC(C)c1ccc(Nc2nnc(SCC(=O)NCC3CCCO3)s2)cc1 (centres undefined),.,?,.,16µM*,-16%,6%
COc1ccccc1C(=O)N1CCN(CCNC(=O)C(=O)Nc2ccc(Br)c(C)c2)CC1,i,?,i,10µM*,-9%,-10%
C#CCOCCOCCOCCNc1nc(N2CCN(C(=O)C(Cc3cc4ccccc4[nH]3)n3cc(C(N)C(C)CC)nn3)CC2)nc(N2CCN(C(=O)C(Cc3cc4ccccc4[nH]3)n3cc(C(N)C(C)CC)nn3)CC2)n1 (centres undefined),?,16µM*,i,?,-3%,-1%
CN(CCCc1cnc[nH]1)C(=S)NCCCN(Cc1ccc(Cl)cc1)c1ccc(Br)cn1,i,?,?,?,.,.
Cc1ccc(S(=O)(=O)N2CCN(C(=O)COc3ccc(Br)cc3)CC2)cc1,i,?,16µM*,?,-11%,-8%
COc1ccc(C(C)(O)c2nc(-c3cccs3)cs2)cc1 (centres undefined),?,?,?,?,?,-23%
CCc1ccc(NC(=O)Cn2c(=O)n(CCCC(=O)NCCc3ccc(OC)c(OC)c3)c(=O)c3ccccc32)cc1,i,?,i,?,.,.
COC(=O)C[C@H]1C[C@@H]2c3cc(NC(=O)Nc4ccc(F)cc4)ccc3O[C@@H]2[C@@H](CO)O1,i,-4%,?,-9%,-10%,21%

# Compound activity from PubChem BioAssay.
